The results in this text go back to PMC7819943, “Rice protein-binding microarrays: a tool to detect cis-acting elements near promoter regions in rice”.

In all, about 68,000 sequences were measured (“fluorescence intensity (a.u.)”: median about 9,100, highest 2% from about 16,000 on). The list comes from a sample in which the highest values are over-represented; it also holds similar and randomly drawn sequences.

Chain of OsWRKY34 (Q0JBA9 entry or part of it): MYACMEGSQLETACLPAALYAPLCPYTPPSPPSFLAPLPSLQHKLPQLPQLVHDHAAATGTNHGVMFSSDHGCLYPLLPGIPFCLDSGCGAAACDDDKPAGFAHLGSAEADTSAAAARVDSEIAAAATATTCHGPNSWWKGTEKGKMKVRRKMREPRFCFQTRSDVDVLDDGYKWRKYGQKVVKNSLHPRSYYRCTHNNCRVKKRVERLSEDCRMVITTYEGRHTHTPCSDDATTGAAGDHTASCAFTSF

The target of the test is OsWRKY34 (Oryza sativa, UniProt Q0JBA9 1-250). Put plainly: protein-binding microarray (RPBM); PBS, 2% BSA, 51.3 ng/ul salmon testes DNA, 50 uM zinc acetate, 200 nM TF, 25 C, 1 h; high values mean tight binding. The settings on record: protein: recombinant; tags: N-terminal polyhistidine and DsRed monomer fusion (pET32a); label: CyDye5-dUTP incorporated in the synthesized complementary strand; 3' TTTTT single-stranded linker to array surface; dsDNA, one strand shown. Put shortly:
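Per-feature fluorescence intensity (arbitrary units), read on an Axon 4000B scanner, is the binding signal. Transcription factors carrying an N-terminal polyhistidine tag and DsRed fusion were expressed in E. coli BL21-CodonPlus and purified on Ni–NTA. A custom Agilent array, made double-stranded by primer extension with Cy5-dUTP and blocked with 2% BSA, was incubated with 200 nM protein in PBS, 2% BSA, salmon testes DNA and 50 µM zinc acetate at 25 °C for 1 h and then washed.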
For the sequence “ACTCACAGAAAGCGTCGGGGCGGGTCTGGGAGGGCTTGCGCGGAGTCACCTAGTGCAG”, the binding signal is 9140 fluorescence intensity (a.u.). “CACTACTATCTGCCTCACCGTTAACCCTACCGAATAAATTCGGAGTCACCTAGTGCAG”: the binding signal was 8880 fluorescence intensity (a.u.).

Take “TGAACGCTTCCCTGTGTTTGTGGTTACTGCCTTACTGGTTCGGAGTCACCTAGTGCAG”: the binding signal is 9210 fluorescence intensity (a.u.). As for “TGAATTTGTGGTTTTTTTTGGGGAGGGTTTTTTTTTTCTTCGGAGTCACCTAGTGCAG”, the binding signal is 34600 fluorescence intensity (a.u.). Consider “CACACGCACGCTTCTCACGTACATATCGATCGCAAATATCCGGAGTCACCTAGTGCAG”, for which the binding signal was 8490 fluorescence intensity (a.u.). For the sequence “GTCGAGGCGGCGGCGGCGGGGCGCGGAGTGAGGTGGGTGCCGGAGTCACCTAGTGCAG”, the binding signal is 8640 fluorescence intensity (a.u.).

As for “ACCTGTATTTGTCATTATTTAGTGGACTCTGCTTAGTTCTCGGAGTCACCTAGTGCAG”, the binding signal was 19300 fluorescence intensity (a.u.). As to “CCCGTTGACCCAAATTTTCGTTCTCCTCACCGAGTATAGTCGGAGTCACCTAGTGCAG”, the binding signal is 17200 fluorescence intensity (a.u.).

Consider “TCAAAGGTTGGTTTGATTTGTTGCTATTTGTTGGTTTGATCGGAGTCACCTAGTGCAG”, for which the binding signal was 8630 fluorescence intensity (a.u.). The result for “CGTTTTATTTTTGGTTGTTTTTCTGTTTGGGTTTTGATTTCGGAGTCACCTAGTGCAG” reads 11300 fluorescence intensity (a.u.); that for “GGTCCGGCGGAAGTAGGGGCGGAAGTGCGGGCGGGAGATGCGGAGTCACCTAGTGCAG”, 9700 fluorescence intensity (a.u.). In the case of “ATGTTGATATTGTGGTTGGTTGTGGGCATGTTACATTTTCCGGAGTCACCTAGTGCAG” it was 11500 fluorescence intensity (a.u.); in that of “TATTCCCAGCTGGTAACTCTATCCATTGACGGCTGTGTTTCGGAGTCACCTAGTGCAG”, 9650 fluorescence intensity (a.u.); in that of “GTCTCCGCCATCGTTGTCGCCGTCGCCTCGCGCCACCACGCGGAGTCACCTAGTGCAG”, 8230 fluorescence intensity (a.u.). For the sequence “TTTCTCCGTCGTCTTCCTCTACTGGTTCTATGTCTTCTCACGGAGTCACCTAGTGCAG”, the binding signal is 18800 fluorescence intensity (a.u.).

As to “CGTGCCGCCGCCGCCGCCGCCATCCTCCGGCAACAACGGCCGGAGTCACCTAGTGCAG”, the binding signal is 9650 fluorescence intensity (a.u.). Regarding “TTTCAGGTTTTGCATTTCACACCTCTGTCGTCATACTTGACGGAGTCACCTAGTGCAG”, the binding signal is 17800 fluorescence intensity (a.u.). Consider “TCGAAATATTTGACACCGTTGACTTTTTAGCACATGTTTGCGGAGTCACCTAGTGCAG”, for which the binding signal was 35300 fluorescence intensity (a.u.). Turning to “ATGTTTTAATTTTGGGCTTCTTTTTGTTTTGGGCTTTTATCGGAGTCACCTAGTGCAG”, the binding signal is 24300 fluorescence intensity (a.u.).

Regarding “TTCTCCACGGCAAACCACCACCGGCGTCACCAGCCCACCACGGAGTCACCTAGTGCAG”, the binding signal was 8110 fluorescence intensity (a.u.).

With “CGCTGCTTTTGCTGCTGCTGTTGATGATGCATCCCATTCCCGGAGTCACCTAGTGCAG”, the binding signal was 9140 fluorescence intensity (a.u.). The result for “GTGTGGTGCGAGCAGTGATATTTTCTGTGTTGGGTCTGGGCGGAGTCACCTAGTGCAG” reads 8120 fluorescence intensity (a.u.). The result for “TCGTTACATGTTCTTTCATTCTCGTATTGCATTATCTGCTCGGAGTCACCTAGTGCAG” reads 9260 fluorescence intensity (a.u.); that for “ACTCCCTTGCTTTTTCTCGCTATCAATCACAATAATCCAACGGAGTCACCTAGTGCAG”, 9590 fluorescence intensity (a.u.). As for “CTGCCGGCTGCTCAATTTATTCCCTTGCTGTTTCATTTCGCGGAGTCACCTAGTGCAG”, the binding signal was 45500 fluorescence intensity (a.u.). On to “CCGGGTTCCTGTTTTTTCAACGCATGCACACTTTAATCTACGGAGTCACCTAGTGCAG”, for which the binding signal was 9290 fluorescence intensity (a.u.).

Regarding “TCGCGTAGGGGAGGGGTGAAATATATTTTTTATGCCGGGCCGGAGTCACCTAGTGCAG”, the binding signal was 18000 fluorescence intensity (a.u.). Consider “CATGTGCTCAAAGCTTATCTGCATACAAGCCTTCGAGACCCGGAGTCACCTAGTGCAG”, for which the binding signal is 64100 fluorescence intensity (a.u.). As for “TTAAACTGTATACCGTCGCTCGCGTCGCGCGCCGTTGACGCGGAGTCACCTAGTGCAG”, the binding signal was 9730 fluorescence intensity (a.u.). Regarding “AATTGCTGTTGACCTGTTGTTGTGCTCCAACATCCAAACACGGAGTCACCTAGTGCAG”, the binding signal was 8290 fluorescence intensity (a.u.). As to “CTTGCCATGGTGTTGATTTGGGGCGGGAAGAAGCATCGGGCGGAGTCACCTAGTGCAG”, the binding signal is 16800 fluorescence intensity (a.u.). As to “GTTAGGGTTTTTTTTATTTTTCGATTTTTTTTGTGTTTTTCGGAGTCACCTAGTGCAG”, the binding signal is 12000 fluorescence intensity (a.u.).

In the case of “ACTACTTCCTCTGTTTCTAAATATTTGACGACGTTGATTTCGGAGTCACCTAGTGCAG”, the binding signal is 8050 fluorescence intensity (a.u.). “GTGCTACTCCATATACGTATGGCTGGTTTGGTTGGTTGAGCGGAGTCACCTAGTGCAG”: the binding signal is 21400 fluorescence intensity (a.u.). The result for “ATTTGTGATGTGGATTTGGGGTGTTACTTTGATTTGGGGACGGAGTCACCTAGTGCAG” reads 12900 fluorescence intensity (a.u.); that for “TGTCTTAATTTCGTGGAAGGCCATAGCGGAGAGATCAAAACGGAGTCACCTAGTGCAG”, 17400 fluorescence intensity (a.u.). The result for “TGTGCCCGCTGCGCCAAGGGCTACGCCGTCCAGTCCGACTCGGAGTCACCTAGTGCAG” reads 48500 fluorescence intensity (a.u.); that for “CTCTTTTTTTTTCTTCCACTACGCTCCAAAACTTCTCTCCCGGAGTCACCTAGTGCAG”, 8790 fluorescence intensity (a.u.); that for “GGTCAATTTAGGGCACACACCAAACCAGCCCTTACAACTTCGGAGTCACCTAGTGCAG”, 8620 fluorescence intensity (a.u.). The result for “ACTTGGTTCTTGCTCATCATCTTTCGCTTGCTCGTCAGCTCGGAGTCACCTAGTGCAG” reads 8360 fluorescence intensity (a.u.). For the sequence “TCCTCATCTTGTGCTCTCAAGTGTTTTAAGTGCTCTCTTTCGGAGTCACCTAGTGCAG”, the binding signal was 10500 fluorescence intensity (a.u.). With “ACCTCTTATTTGACTTTTTCACTATTTTGAAATACGAAAACGGAGTCACCTAGTGCAG”, the binding signal was 9360 fluorescence intensity (a.u.). Consider “GTGTATGTATATATGAGTATGTGTGTTTATATTGTATTTTCGGAGTCACCTAGTGCAG”, for which the binding signal was 8460 fluorescence intensity (a.u.). In the case of “TGGGTTTTACGGTTTTACCCTCTCGGGCTTGAGGGGAGAGCGGAGTCACCTAGTGCAG” it was 47600 fluorescence intensity (a.u.). For the sequence “TTTTTGTTTTCTCAATTCGCGAATTTAATGCTTTTGTGTACGGAGTCACCTAGTGCAG”, the binding signal is 9750 fluorescence intensity (a.u.). “TCCGCTGCCTTCGATTCTTGGTAAGCCCCTAATTCTCCTTCGGAGTCACCTAGTGCAG”: the binding signal is 8420 fluorescence intensity (a.u.).
